Among all 3,600 compounds or so, about 900 (25%) were called active. No rule for the calls is given here. Only a sample is shown. Entries with a potency or affinity are not part of this list.
biological target: Protein Tat (Human immunodeficiency virus type 1 group M subtype B (isolate HXB2)) (UniProt P04608); assay: HIV-1 Tat–TAR interaction blockers – biochemical, fluorescence polarization, FAM-labeled TAR RNA, counter-screen for Vif-APOBEC3G degradation inhibitor project, dose response (AID 1117361); details: Tat-TAR RNA binding; series mostly up to 100 µM

Compound	outcome
CCOC(=O)C(NC(=O)NC1CCCCC1)(c1ccccc1)C(F)(F)F (configuration not stated)	inactive
CCOc1ccccc1C(=S)NC1CCCCC1	inactive
COc1cc(CN2CCNC(=O)C2CC(=O)N(Cc2nccn2C)C(C)C)cc(OC)c1 (configuration not stated)	inactive
CCOCC(=O)Nc1nc2ccc(OC)cc2s1	inactive
CC(NC(=O)c1cccs1)C(c1cccs1)N1CCN(Cc2ccccc2)CC1 (configuration not stated)	inactive
COCCCN1C(=O)C(O)=C(C(C)=O)C1c1ccccn1 (configuration not stated)	inactive
CCOc1ccc(OCC)c(S(=O)(=O)NCc2ccc3c(c2)OCO3)c1	inactive
COC(=O)CC(NS(=O)(=O)c1cccs1)c1cccc2ccccc12 (configuration not stated)	inactive
Cc1ccc(SCCNC(=O)c2cccc([N+](=O)[O-])c2C)cc1	inactive
CCOC(=O)Cn1c(=O)oc2cc(S(=O)(=O)Nc3c(C)cc(C)cc3C)ccc21	inactive
CCOc1ccc(Br)cc1/C=N/O	inactive
O=C(CN1C(=O)c2ccccc2C1=O)NCC(=O)OCC(=O)c1cccc([N+](=O)[O-])c1	inactive
O=C1CN(C(=O)COC(=O)C23CC4CC(CC(O)(C4)C2)C3)c2ccccc2N1	inactive
COc1ccc(NC(=O)CCc2nc(-c3ccccc3F)no2)cc1	inactive
O=C(NCCCN1CCOCC1)c1ccc(Br)s1	inactive
CC1CCN(C(=O)CCc2nc3cc(S(=O)(=O)N(C)C)ccc3n2C)CC1	inactive
CCC(CC)NC(=O)Nc1ccc(F)cc1F	inactive
CCC(CC)c1nc2cc(OC)c(OC)cc2c(=O)o1	inactive
Oc1ccc(C2Nc3cccc4cccc(c34)N2)c(O)c1	inactive
CCOC(=O)C1CCCC12Nc1cccc3cccc(c13)N2 (configuration not stated)	inactive
CCCCc1nc2sc3c(=O)[nH]cnc3c2c2c1CCCC2	inactive
CC(C)(C)C(=O)OCc1nc(-c2ccc(O)c(O)c2)cs1	inactive
Cc1cccnc1Nc1nc(-c2ccc(O)c(O)c2)cs1	inactive

Compound	outcome
CCc1nnc(NC(=O)c2ccc(S(=O)(=O)N(CC(C)C)CC(C)C)cc2)o1	inactive
CCCNC(=O)c1ccc(-c2nc3ccccc3s2)s1	inactive
Cc1nnc(SCCCn2c(N3CCN(c4ccccc4)CC3)nc3c2c(=O)[nH]c(=O)n3C)s1	inactive
NCCCSC1=NCCCN1	inactive
CCCCCOC(=O)C1=C(C)Nc2nnnn2C1c1ccccc1Cl (configuration not stated)	inactive
COc1ccccc1NC(=O)C1=C(C)Nc2nnnn2C1c1ccccn1 (configuration not stated)	inactive
COc1cccc(N2C(=O)C3ON(c4ccccc4)C(c4cccs4)C3C2=O)c1 (configuration not stated)	inactive
COc1ccc(N2CCN(CC(=O)c3c(C)n(C)c4ccc(OC)cc34)CC2)cc1	inactive
CN1CCN(CCCNC(=O)C2CC(=O)N(C3CCCCC3)C2)CC1 (configuration not stated)	inactive
C=CCn1c(C)cc(C(=O)COC(=O)C2CC(=O)N(Cc3ccccc3)C2)c1C (configuration not stated)	inactive
CC1C/C(=N/N2C(=O)CSC2=S)CC(C)(C)C1 (configuration not stated)	inactive
COCCNc1nc2c(c(=O)n(C)c(=O)n2C)n1Cc1cccc(C)c1	inactive
CCOc1cc(C(=O)Nc2cc(C)ccn2)cc(OCC)c1OCC	inactive
COc1ccc(S(=O)(=O)n2nc(OC(=O)c3ccc(C)cc3)cc2N)cc1	inactive
Nc1ccc(N=Nc2ccc(O)cc2)c(N)n1	inactive
COCCn1c(SCC(=O)N2CCC(C)CC2)nc2c([nH]c3ccccc32)c1=O	inactive
Cn1nc(C(F)(F)F)c2cc(C(=O)NC3CC3)sc21	inactive
O=[N+]([O-])c1ccc(CNc2ccc(F)cc2)s1	inactive
COc1cccc(CN2CCSCC2)c1	inactive
CCOc1ccc(N(CC(=O)Nc2cccc(OC)c2)S(=O)(=O)c2c(C)noc2C)cc1	inactive
CCN1CCN(S(=O)(=O)c2cccs2)CC1	inactive
O=[N+]([O-])c1ccc(O)c2ncccc12	inactive
O=c1c2ccccc2c(-c2ccccc2)nn1-c1cc(Cl)ccc1[N+](=O)[O-]	inactive

Compound	outcome
Cc1ccccc1CS(=O)(=O)Cc1ccc(C(=O)N2CCOCC2)o1	inactive
O=C(COC(=O)Cc1cccc(C(F)(F)F)c1)NCC1CCCO1 (configuration not stated)	inactive
COc1ccc(CC(=O)Nc2ccc(-c3csc(C)n3)cc2)cc1	inactive
O=C(O)/C=C/c1ccc(S(=O)(=O)N2CCN(CCN3C(=O)C4C5C=CC(C5)C4C3=O)CC2)cc1 (configuration not stated)	inactive
COc1ccc(-n2c(SCC(=O)NNC(=O)c3ccccc3C)nnc2-c2ccncc2)cc1	inactive
CC(C)(C)c1cc(N/C=C\c2nnnn2-c2ccc(Br)cc2)no1	inactive
CCCCn1cnc2c1c(=O)n(C)c(=O)n2C	inactive
CC(/C=C/c1ccco1)=N\NC(=O)c1cccnc1	inactive
COc1ccc(/C=N/NC(=O)Cn2cnc3c2c(=O)n(C)c(=O)n3C)c(OC)c1OC	inactive
O=C(Nc1ccc2c(c1)oc1ccccc12)c1cccnc1	inactive
O=C(c1cc(COc2ccc(F)cc2F)on1)N1CCN(C2CCCC2)C(=O)C1	inactive
CC(C)CCn1cnc2c([nH]c3cccc(Cl)c32)c1=O	inactive
CCCS(=O)(=O)N1CCC(C(=O)NCCCN(CC)c2cccc(C)c2)CC1	inactive
CCc1nnc(NC(=O)C(NS(=O)(=O)c2ccc3c(c2)OCCO3)C(C)C)s1 (configuration not stated)	inactive
Nc1nc(SCc2nc(-c3ccccc3)no2)[nH]c(=O)c1-c1ccccc1	inactive
Cc1ccc(-c2nnn(CC(=O)N(c3ccc(F)cc3)C(C(=O)NC3CCCC3)c3ccco3)n2)o1 (configuration not stated)	inactive
O=S(=O)(c1ccc(NC(=S)N/N=C/c2ccc(O)c(O)c2)cc1)N1CCOCC1	inactive
O=C(CC(=O)NN=Cc1ccc2c(c1)CCC2)NN=Cc1ccc2c(c1)CCC2	inactive
Cc1[nH]c2ccccc2c1C(=O)CN1CCC(C(N)=O)(N2CCCCC2)CC1	inactive
C[C@H](NC(=O)c1ccco1)C(=O)Nc1cccc([N+](=O)[O-])c1	inactive
CCNS(=O)(=O)c1ccc(NS(=O)(=O)c2cc(C)ccc2C)cc1	inactive
N/C(=N\OC(=O)COc1ccc2ccccc2c1)c1ccccn1	inactive
Cc1ccc(-c2nn3c(C)nnc3s2)cc1NC(=O)CSc1ccc(Cl)cc1	inactive

Compound	outcome
COc1ccc(C)cc1-n1c(SCC(=O)Nc2cc(C)on2)nc2sc(C)c(C)c2c1=O	inactive
CCCCn1c(CCNC(=O)CC)nc2ccccc21	inactive
CCC(C)(C)NC(=O)C(c1ccc(F)cc1)N(Cc1ccco1)C(=O)c1cnccn1 (configuration not stated)	inactive
CC(OC(=O)c1cccnc1)C(=O)NCc1ccc2c(c1)OCO2 (configuration not stated)	inactive
O=C(COC(=O)c1ccccc1Br)Nc1nnc(-c2ccccc2)o1	inactive
Cc1cc(C)cc(NC2=CC(=O)CC(c3ccco3)C2)c1 (configuration not stated)	inactive
O=C(O)CCCC(=O)NCCc1cccc(Cl)c1	inactive
COc1ccc(CSc2nnnn2C)cc1F	inactive
COc1ccc(OC)c(C(=O)CSc2nnnn2C)c1	inactive
CCOC(=O)C1(CCOC)CCN(Cc2cnc(-c3cccc(C)c3)nc2)CC1	inactive
CCOC(=O)c1c(C)[nH]c(C(=O)COC(=O)CSCC(=O)N(CC)CC)c1C	inactive
Cc1ccc(-c2csc(NC(=O)c3ccc(-c4ccccc4)cc3)n2)o1	inactive
Cc1ccc(NCc2nnc(SCc3ccc(C#N)cc3)n2Cc2ccco2)c(C)c1	inactive
c1ccc(Nc2ccccn2)cc1	inactive
CN(Cc1nc(-c2cccnc2)no1)S(=O)(=O)c1ccccc1	inactive
Cc1cccc2c1c1ccc3c(c1n2C)C(=O)C=CC3=O	inactive
CCOC(=O)c1csc(N)c1-c1ccc([N+](=O)[O-])cc1	inactive
CCOc1ccc(NC(=O)C2CCCN(S(=O)(=O)c3c(C)nn(C)c3C)C2)cc1 (configuration not stated)	inactive
COc1ccccc1N1CCN(C(=O)c2oc3cc(C)c(C)cc3c2C)CC1	inactive
CC(C)c1ccc(-c2nc(N3CCCCCC3)nc3n[nH]c(N)c23)cc1	inactive
Cc1ccc(S(=O)(=O)N(CC(=O)NCCC2=CCCCC2)Cc2ccccc2F)cc1	inactive
O=[N+]([O-])c1ccc2c(c1)S(=O)c1ccccc1-2 (configuration not stated)	inactive
COC(=O)CSc1nc2cc(C)cc(C)c2cc1C#N	inactive

Compound	outcome
COc1cccc(C(=O)Nc2nc3c(s2)CN(C)CC3)c1	inactive
NC(=S)N=Nc1c(O)n(C2OC(=O)c3ccccc32)c2ccccc12 (configuration not stated)	inactive
CCOc1ccccc1C(=O)NCC(=O)OCC(=O)NCCc1ccc(S(N)(=O)=O)cc1	inactive
COC(=O)c1c(C)[nH]c(C=O)c1-c1ccccc1	inactive
COC(=O)C(O)(CC(=O)c1ccc(OC)cc1)C(F)(F)F (configuration not stated)	inactive
CCCC(NCC(=O)Nc1ccccc1C(=O)NC1CC1)c1ccccc1 (configuration not stated)	inactive
O=C(C1CCC(CNS(=O)(=O)c2cccc3cccnc23)CC1)N1CCCC1 (configuration not stated)	inactive
COc1ccc(NC(=O)C2CCCN2S(=O)(=O)c2cccc3cccnc23)c(OC)c1 (configuration not stated)	inactive
O=C(Nc1ccc(-c2noc(-c3cccs3)n2)cc1)c1cccnc1	inactive
COc1ccc(-c2nc(C(N)=O)c3[nH]c(=O)n(-c4cccc(Cl)c4)c3n2)cc1OC	inactive
O=c1cc(-c2ccc(O)cc2)oc2cc(O)c(C3OC(CO)C(O)C(O)C3O)c(O)c12 (configuration not stated)	inactive
CSCCC(NC(=O)C1CCC(C)CC1)C(=O)NCc1ccco1 (configuration not stated)	inactive
Cc1ccc(-n2c(SCC(N)=O)nc3c([nH]c4ccccc43)c2=O)cc1	inactive
CN1C(=O)c2ccccc2C(C(=O)O)C1c1cccc(F)c1 (configuration not stated)	inactive
Cc1cc(O)c(C(C)C)cc1N=Cc1ccc([N+](=O)[O-])cc1	inactive
Cc1ccc(-n2ncc3c(=O)[nH]cnc32)c(C)c1	inactive
O=C(NC1CCCCC1)C(c1ccc(Cl)cc1)N(C(=O)c1ccccn1)c1cccnc1 (configuration not stated)	inactive
COc1ccccc1NC(=O)c1cc2ccc(O)cc2o/c1=N\O	inactive
CCOC(=O)CSc1nnc(CNC(=O)c2cc(OC)c(OC)c(OC)c2)n1C	inactive
COC(=O)CSc1nnc(CNC(=O)Cc2ccccc2)n1-c1ccccc1OC	inactive

— PubChem BioAssay AID1117361 (Southern Research Institute, 2015)
